Assay [1] can be described thus: ATG_CRE_CIS: Attagene CIS-FACTORIAL HepG2 Assay for human cAMP Responsive Element (CRE) binding protein 3 (AID 2282926). Conditions: HepG2 CRE cis-reporter, Attagene multiplexed mRNA; actives raise or lower the signal. The procedure, abridged:
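Human liver HepG2, transient MRTU transfection, 24 h compound exposure. Total RNA → oligo(dT) RT → PCR → 6-FAM primer extension → HpaI cut → CE. Activity called both directions vs DMSO.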

The target in assay [2] is CCAAT/enhancer-binding protein beta (Homo sapiens) (UniProt P17676). Description: ATG_C_EBP_CIS: Attagene CIS-FACTORIAL HepG2 Assay for human CCAAT/Enhancer Binding Protein (C/EBP) beta (AID 2282927). The note with it: HepG2 Attagene cis-factorial transcription factor reporter; actives raise or lower the signal. In short, it runs like this: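 Endogenous C/EBPb-driven reporter transcripts measured in transfected human HepG2 cells at 24 h via RT-PCR and capillary electrophoresis of labelled fragments. Activity fitted in both directions relative to DMSO baseline.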

Assay [3] is described as follows: ATG_DR4_LXR_CIS: Attagene CIS-FACTORIAL HepG2 Assay for human Liver X Receptor (LXR), DR4 submotif (AID 2282929). Conditions: HepG2 Attagene DR4 cis-reporter, mRNA transcription; actives raise or lower the signal. In short, it runs like this: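 Measures endogenous transcription factor activity via a DR4-driven reporter transcript in human HepG2 cells. Compounds incubated 24 h; mRNA quantified by RT-PCR and capillary electrophoresis, analysed as gain or loss of signal versus DMSO.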

A short description of assay [4]: ATG_AP_2_CIS: Attagene CIS-FACTORIAL HepG2 Assay for human Activator Protein 2 (AP-2) (AID 2282932). The note with it: HepG2 AP-2 cis-reporter, Attagene transcription factor profiling; actives raise or lower the signal. The procedure, abridged:
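HepG2, transient MRTU transfection, cis-regulated reporters; 24 h compound exposure; RNA isolated, RT-PCR, 6-FAM labelling, HpaI digest, CE fluorescence. DMSO = negative control/baseline, bidirectional fit.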

Assay [5] is described as follows: ATG_BRE_CIS: Attagene CIS-FACTORIAL HepG2 Assay for human Bone Morphogenetic Protein (BMP) Response Element (BRE) (AID 2282933). The note with it: HepG2 BMP response element reporter, Attagene transcription factor profiling; actives raise or lower the signal. In short, it runs like this: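 Read-out: reporter mRNA induction quantified by RT-PCR and capillary electrophoresis after 24 h chemical exposure of transfected HepG2 cells. Endogenous factor activity on the BMP response element; gain or loss fitted against DMSO baseline.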

For assay [6], the target named is Transcription factor E2F1 (Homo sapiens) (UniProt Q01094). The assay can be described thus: ATG_E2F_CIS: Attagene CIS-FACTORIAL HepG2 Assay for human E2F Transcription Factor 1 (AID 2282935). The note with it: HepG2 Attagene cis-reporter, E2F reporter RNA transcripts; actives raise or lower the signal. In short, it runs like this: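 Cis-element reporter mRNA induction in transiently transfected HepG2, 24 h exposure. Activity fitted in both directions relative to DMSO negative control.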

Assay [7] is described as follows: ATG_EGR_CIS: Attagene CIS-FACTORIAL HepG2 Assay for human Early Growth Response 1 (EGR1) (AID 2282938). Conditions: HepG2 Attagene CIS-FACTORIAL EGR reporter mRNA; actives raise or lower the signal. The procedure, abridged: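 Cell-based multiplex transcription assay: HepG2 carrying transfected cis-element reporter units, 24 h chemical treatment. Fluorescence from capillary electrophoresis of RT-PCR products gives mRNA levels; fitting is bidirectional relative to DMSO.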

A short description of assay [8]: ATG_M_19_CIS: Attagene CIS-FACTORIAL HepG2 Assay for M19 Transcription Factor (Internal Marker) (AID 2282939). The note with it: HepG2 Attagene CIS-FACTORIAL M19 internal marker reporter; actives raise or lower the signal. The procedure, abridged:
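Readout: fluorescent reporter-transcript fragments by capillary electrophoresis after RT-PCR. Human HepG2 liver cells carried transfected MRTU constructs reporting endogenous transcription-factor activity; exposure 24 h. Gain or loss of signal fitted relative to DMSO.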

Assay [9] in a line: ATG_Ets_CIS: Attagene CIS-FACTORIAL HepG2 Assay for human Erythroblast Transformation Specific (ETS) (AID 2282941). The note with it: HepG2 ETS cis-reporter transcription, actives raise or lower the signal. The procedure, abridged: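 Human HepG2 hepatoma cells were transiently transfected with promoter-driven reporter constructs and treated for 24 hours. Reporter transcripts were quantified by RT-PCR with fluorescent primer extension; bidirectional curve fitting used DMSO as reference.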

For assay [10], the target named is Hepatocyte nuclear factor 3-beta (Homo sapiens) (UniProt Q9Y261). The assay can be described thus: ATG_FoxA2_CIS: Attagene CIS-FACTORIAL HepG2 Assay for human Forkhead box A2 (FOXA2) (AID 2282942). The note with it: HepG2 cis-reporter transcription factor activity, 24 h; actives raise or lower the signal. In short, it runs like this: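 In transiently transfected human HepG2 cells, promoter-driven reporter mRNA levels after 24 h chemical exposure are determined via RT-PCR with capillary electrophoresis. DMSO serves as baseline for bidirectional fitting.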

The nature of assay [11]: ATG_FoxO_CIS: Attagene CIS-FACTORIAL HepG2 Assay for human Forkhead box O (FoxO) (AID 2282943). Conditions: HepG2 Attagene cis-reporter, FoxO element, mRNA; actives raise or lower the signal. In short, it runs like this:
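Endogenous transcription factor activity read from multiplexed cis-promoter reporter transcripts in transiently transfected HepG2, 24 h after dosing. Reporter RNA measured via RT-PCR plus capillary electrophoresis of FAM-labeled products; gain or loss relative to DMSO.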

The nature of assay [12]: ATG_GATA_CIS: Attagene CIS-FACTORIAL HepG2 Assay for human GATA Binding Protein (AID 2282944). The note with it: HepG2 GATA cis-element reporter, Attagene multiplex mRNA; actives raise or lower the signal. In short, it runs like this:
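Read-out: fluorescent reporter mRNA fragments resolved by capillary electrophoresis after RT-PCR. Human liver HepG2 cells carried transiently transfected cis-regulated reporter constructs; chemicals incubated 24 h; gain or loss of signal fitted relative to DMSO.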

A short description of assay [13]: ATG_GLI_CIS: Attagene CIS-FACTORIAL HepG2 Assay for human Zinc Finger Protein GLI1 (AID 2282945). The note with it: HepG2, Attagene cis-factorial reporter mRNA, GLI element; actives raise or lower the signal. The procedure, abridged:
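Bidirectional curve fits relative to DMSO, using reporter mRNA levels from RT-PCR plus capillary electrophoresis. Cells were HepG2 transiently carrying cis-regulated reporter constructs, harvested 24 h after dosing.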

Assay [14] in a line: ATG_M_06_CIS: Attagene CIS-FACTORIAL HepG2 Assay for M06 Transcription Factor (Internal Marker) (AID 2282950). The note with it: HepG2 Attagene CIS-FACTORIAL M06 internal marker reporter; actives raise or lower the signal. The procedure, abridged: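 Terse: HepG2, transient MRTU transfection (FuGene 6), 24 h dosing; total RNA, oligo(dT) RT, PCR, FAM label, HpaI cut, capillary electrophoresis; bidirectional fit vs DMSO baseline; background-control endpoint.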

Assay [15] is described as follows: ATG_MRE_CIS: Attagene CIS-FACTORIAL HepG2 Assay for human Metal Responsive Element (MRE) (AID 2282954). The note with it: HepG2 MRE cis-reporter transcription, Attagene multiplex; actives raise or lower the signal. In short, it runs like this: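 Transient MRTU transfection of HepG2 (FuGene 6); 24 h dosing; total RNA → oligo(dT) RT, PCR, 6-FAM primer extension, HpaI cut, CE. Bidirectional fit vs DMSO.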

Assay [16] deals with Paired box protein Pax-6 (Homo sapiens) (UniProt P26367). Description: ATG_Pax6_CIS: Attagene CIS-FACTORIAL HepG2 Assay for human Paired Box 6 (PAX6) (AID 2282956). The note with it: HepG2 CIS-FACTORIAL PAX6 reporter transcription, RNA readout; actives raise or lower the signal. The procedure, abridged: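 Multiplexed cis-reporter HepG2 system; 24 h treatment; reporter mRNA read by RT-PCR/CE fluorescence; bidirectional fit vs DMSO.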

A short description of assay [17]: ATG_PXRE_CIS: Attagene CIS-FACTORIAL HepG2 Assay for human Pregnane X Receptor Element (PXRE) (AID 2282957). The note with it: HepG2 Attagene CIS-FACTORIAL PXRE reporter, mRNA; actives raise or lower the signal. In short, it runs like this: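 Transfect HepG2 with MRTUs (cis promoter elements); dose chemical, incubate 24 h; isolate RNA, RT with oligo(dT), PCR, 6-FAM label, HpaI cut, CE. Gain/loss fit vs DMSO.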

Assay [18] in a line: ATG_Sox_CIS: Attagene CIS-FACTORIAL HepG2 Assay for human SRY-box transcription factor (SOX) (AID 2282960). The note with it: HepG2 Attagene cis-factorial SOX reporter, mRNA; actives raise or lower the signal. In short, it runs like this:
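After 24 h of chemical treatment, transfected HepG2 reporter cells are lysed for total RNA. Transcript levels come from RT-PCR with labelled primer extension and capillary electrophoresis, analysed bidirectionally versus DMSO.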

Assay [19] addresses Transcription factor Sp1 (Homo sapiens) (UniProt P08047). Description: ATG_Sp1_CIS: Attagene CIS-FACTORIAL HepG2 Assay for human Specificity Protein 1 (Sp1) (AID 2282961). Conditions: HepG2 Sp1 cis-reporter transcription, actives raise or lower the signal. In short, it runs like this:
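Sp1-driven reporter mRNA, read as capillary electrophoresis fluorescence after RT-PCR, in transiently transfected HepG2 cells dosed for 24 h; signal change in either direction relative to DMSO.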

Assay [20] is described as follows: ATG_SREBP_CIS: Attagene CIS-FACTORIAL HepG2 Assay for human Sterol Regulatory Element Binding (SREBP) (AID 2282962). The note with it: HepG2 Attagene cis-factorial SREBP reporter, mRNA; actives raise or lower the signal. The procedure, abridged:
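mRNA induction of transfected cis-promoter reporters in HepG2 cells, 24 h post-dose. Detection: RT-PCR with 6-FAM-labelled products, HpaI digest, capillary electrophoresis. DMSO served as negative control and baseline.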

Results on three molecules are retold here after PubChem BioAssay (EPA / NIEHS).

What is called AC50 is the midpoint of the concentration-response curve, whichever way the signal moves.

Active and inactive are the calls of the source. Rule for the calls: active = hit-call score of the fitted dose curve at least 0.9, where 1 is the maximum; inactive = score below 0.9.

Chain of Hepatocyte nuclear factor 3-beta (Homo sapiens) (Q9Y261 whole entry, looked up): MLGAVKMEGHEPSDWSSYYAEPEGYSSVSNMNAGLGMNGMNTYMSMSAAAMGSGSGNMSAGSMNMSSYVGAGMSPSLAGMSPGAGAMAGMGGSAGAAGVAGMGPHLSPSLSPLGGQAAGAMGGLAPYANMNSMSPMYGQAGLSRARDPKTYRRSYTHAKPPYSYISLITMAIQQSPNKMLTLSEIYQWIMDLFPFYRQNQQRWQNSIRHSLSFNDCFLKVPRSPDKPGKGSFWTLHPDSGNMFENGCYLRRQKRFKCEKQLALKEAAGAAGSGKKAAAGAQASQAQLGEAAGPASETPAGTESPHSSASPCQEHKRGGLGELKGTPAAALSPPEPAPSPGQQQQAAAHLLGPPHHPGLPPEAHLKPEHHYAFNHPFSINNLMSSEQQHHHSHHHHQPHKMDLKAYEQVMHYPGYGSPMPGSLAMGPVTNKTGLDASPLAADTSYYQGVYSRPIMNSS
Chain of CCAAT/enhancer-binding protein beta (Homo sapiens) (P17676 whole entry, looked up, the tested form may be a part): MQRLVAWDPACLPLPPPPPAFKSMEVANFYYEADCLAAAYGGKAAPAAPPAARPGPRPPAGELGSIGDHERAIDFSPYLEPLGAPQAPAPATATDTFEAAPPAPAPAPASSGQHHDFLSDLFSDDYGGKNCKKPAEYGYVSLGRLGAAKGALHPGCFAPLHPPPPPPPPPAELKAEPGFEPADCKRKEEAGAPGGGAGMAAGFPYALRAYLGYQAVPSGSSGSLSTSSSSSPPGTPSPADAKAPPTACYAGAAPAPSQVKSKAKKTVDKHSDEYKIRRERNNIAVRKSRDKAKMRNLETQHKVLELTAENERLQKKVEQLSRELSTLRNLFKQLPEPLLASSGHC
Chain of Transcription factor E2F1 (Homo sapiens) (Q01094 whole entry, looked up): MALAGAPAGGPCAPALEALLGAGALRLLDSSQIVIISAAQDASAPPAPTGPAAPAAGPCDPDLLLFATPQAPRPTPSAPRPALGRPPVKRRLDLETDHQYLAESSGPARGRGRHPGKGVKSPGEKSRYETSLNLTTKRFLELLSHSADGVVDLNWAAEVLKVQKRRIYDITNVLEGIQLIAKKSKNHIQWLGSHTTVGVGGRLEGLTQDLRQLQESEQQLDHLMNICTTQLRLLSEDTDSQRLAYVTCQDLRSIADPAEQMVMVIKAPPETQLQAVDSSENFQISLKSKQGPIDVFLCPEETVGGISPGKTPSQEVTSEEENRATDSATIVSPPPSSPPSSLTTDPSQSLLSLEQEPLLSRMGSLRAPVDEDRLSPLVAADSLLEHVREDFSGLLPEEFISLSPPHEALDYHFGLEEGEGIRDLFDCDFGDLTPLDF
Chain of Paired box protein Pax-6 (Homo sapiens) (P26367 whole entry, looked up): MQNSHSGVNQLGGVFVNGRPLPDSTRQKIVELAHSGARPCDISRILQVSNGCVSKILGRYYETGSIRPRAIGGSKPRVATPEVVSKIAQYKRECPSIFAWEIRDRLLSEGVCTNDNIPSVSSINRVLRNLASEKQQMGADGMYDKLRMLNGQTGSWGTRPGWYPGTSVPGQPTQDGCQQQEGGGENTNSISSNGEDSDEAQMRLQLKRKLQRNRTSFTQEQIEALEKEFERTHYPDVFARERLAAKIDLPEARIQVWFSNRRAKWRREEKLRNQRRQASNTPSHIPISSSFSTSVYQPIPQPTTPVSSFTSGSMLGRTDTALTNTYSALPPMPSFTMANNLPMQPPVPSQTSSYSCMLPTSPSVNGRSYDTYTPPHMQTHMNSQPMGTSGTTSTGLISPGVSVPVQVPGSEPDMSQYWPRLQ
Chain of Transcription factor Sp1 (Homo sapiens) (P08047 whole entry, looked up): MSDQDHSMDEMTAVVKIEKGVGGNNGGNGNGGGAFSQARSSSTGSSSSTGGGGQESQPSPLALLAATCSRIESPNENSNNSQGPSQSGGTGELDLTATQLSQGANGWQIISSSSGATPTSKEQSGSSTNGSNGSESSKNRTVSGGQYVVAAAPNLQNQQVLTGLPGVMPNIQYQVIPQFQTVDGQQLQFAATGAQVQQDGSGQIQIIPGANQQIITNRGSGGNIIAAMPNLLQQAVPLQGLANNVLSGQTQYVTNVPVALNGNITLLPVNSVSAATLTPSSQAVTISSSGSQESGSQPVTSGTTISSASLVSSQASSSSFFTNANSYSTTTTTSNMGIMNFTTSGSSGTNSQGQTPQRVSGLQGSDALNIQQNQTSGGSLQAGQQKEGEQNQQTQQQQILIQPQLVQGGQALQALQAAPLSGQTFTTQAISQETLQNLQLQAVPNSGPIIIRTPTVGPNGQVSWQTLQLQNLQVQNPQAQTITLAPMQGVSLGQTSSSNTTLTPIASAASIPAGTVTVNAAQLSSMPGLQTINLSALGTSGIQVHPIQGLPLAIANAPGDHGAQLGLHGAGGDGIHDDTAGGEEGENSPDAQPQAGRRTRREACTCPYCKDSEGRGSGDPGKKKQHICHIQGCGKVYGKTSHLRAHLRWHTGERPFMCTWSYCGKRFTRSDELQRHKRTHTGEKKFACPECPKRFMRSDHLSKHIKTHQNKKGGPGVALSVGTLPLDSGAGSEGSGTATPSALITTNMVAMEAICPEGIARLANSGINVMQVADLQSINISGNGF

In the case of `[CH3][Sn]([Cl])([Cl])[Cl]`, the result in [1], in [2], in assay [3], in assay [4], in [5] and in assay [6] was inactive. Also, the call in [7], in assay [8], in [9], in [10], in [11] and in [12] was inactive. Moreover, the molecule was classed as inactive in assay [13], in [14], in assay [15], in assay [16], in assay [17] and in assay [18]. Further, the outcome in assay [19] and in assay [20] was inactive.
In the case of `O=CNC(N1CCN(C(NC=O)C(Cl)(Cl)Cl)CC1)C(Cl)(Cl)Cl` (stereo not given), the outcome in [1], in assay [2], in [3], in assay [4], in assay [5] and in assay [6] was inactive. The result in assay [7], in [8], in [9], in assay [10], in [11] and in assay [12] was inactive. The molecule was called inactive in assay [13], in assay [14], in [15], in assay [16], in [18] and in assay [19]. The molecule was called inactive in assay [20]. In [17], the AC50 is 7.22 µM (active).
For `CN(C)N`, the call in assay [1], in assay [2], in assay [3], in assay [4], in assay [5] and in [6] was inactive. Also, the molecule was classed as inactive in assay [7], in [8], in assay [9], in assay [10], in [11] and in assay [12]. The call in [13], in assay [14], in assay [15], in assay [16], in assay [17] and in assay [18] was inactive. In addition, the outcome in assay [19] and in [20] was inactive.
